Screening data from PubChem.
D2 PAM-1: HTS Assay for Positive Allosteric Modulators of the Human D2 Dopamine Receptor: Primary Screen for Potentiators; actives 0.34% (n = 340,000); AID 485347, 2010; potentiation, % at 10 µM; HEK293 T-REx D2, calcium flux, EC20 dopamine potentiation; D(2) dopamine receptor (Homo sapiens), P14416;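 active = potentiation over 3 SD above the plate norm, cut at about 30% in these data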
Target sequence (P14416 whole entry, looked up): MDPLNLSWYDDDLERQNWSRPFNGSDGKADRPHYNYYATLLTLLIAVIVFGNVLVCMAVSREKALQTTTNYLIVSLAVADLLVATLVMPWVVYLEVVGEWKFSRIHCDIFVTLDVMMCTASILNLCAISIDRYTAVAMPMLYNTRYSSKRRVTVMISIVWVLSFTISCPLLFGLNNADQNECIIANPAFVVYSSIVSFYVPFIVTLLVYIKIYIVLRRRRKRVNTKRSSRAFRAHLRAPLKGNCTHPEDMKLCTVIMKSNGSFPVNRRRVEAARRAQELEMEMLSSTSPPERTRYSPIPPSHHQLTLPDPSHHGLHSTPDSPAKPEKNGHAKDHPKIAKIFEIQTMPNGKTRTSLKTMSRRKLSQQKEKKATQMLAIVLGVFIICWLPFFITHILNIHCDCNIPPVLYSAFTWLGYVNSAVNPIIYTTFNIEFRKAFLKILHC
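Using a no-wash calcium dye in inducible, force-coupled HEK293 Trex cells expressing D2, we tracked fluorescence each second for 180 s after compound, then for 180 s after EC20 dopamine to detect augmented signalling.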
D2 ag-1: HTS Assay for Allosteric Agonists of the Human D2 Dopamine Receptor: Primary Screen for Agonists; D(2) dopamine receptor (Homo sapiens), P14416; HEK293 T-REx D2 cells, calcium flux agonist mode; activation, % at 2 µM; actives 0.53% (n = 340,000); AID 485358, 2010;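 active = activation over 3 SD above normal in the single-dose calcium agonist read, cut at about 30% in these data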
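In this primary screen, compounds producing a positive calcium signal within 180 s of addition to tetracycline-induced, force-coupled HEK293 Trex D2 cells are flagged; cells are dye-loaded with a no-wash calcium kit beforehand.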
D2 antagonist: HTS Assay for Allosteric Antagonists of the Human D2 Dopamine Receptor: Primary Screen for Antagonists. actives 2% (n = 340,000). inhibition, % at 10 µM. AID 485344, 2010. HEK293 TREx D2 cells, calcium flux, dopamine EC80; in the data active = inhibition above about 30%; inactive = below that, where a call was filed
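Inhibition of EC80 dopamine-driven calcium flux, recorded kinetically, defines activity here; cells are a tetracycline-induced HEK293 T-REx line expressing force-coupled D2.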
D2 PAM-2: Beta-Arrestin HTS for Positive Allosteric Modulators of the Human D2 Dopamine Receptor: Potentiators | actives 0.23% (n = 360,000) | D(2) dopamine receptor (Homo sapiens), P14416 | potentiation, % (test concentration not listed) | DiscoveRx D2 beta-arrestin cells, luminescence, 90 min; 100% = 57 uM dopamine signal | AID 624464, 2012; in the data active = potentiation above about 50%; inconclusive = mostly about 30% to 49%
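D2 cells co-treated with compound plus 50 nM dopamine (EC20) for 90 min at 37 deg C to detect potentiation. Beta-arrestin recruitment was read as enzyme-fragment luminescence after 1 h at ambient temperature. Full response was set by 57 uM dopamine.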
D2 ag-2: Beta-Arrestin HTS for Positive Allosteric Modulators of the Human D2 Dopamine Receptor: Agonists. DiscoveRx PathHunter D2 beta-arrestin, luminescence, 90 min; 100% = 57 uM dopamine signal. activation, % (concentration not given with the values). actives 0.084% (n = 360,000); in the data active = activation above about 40%; inconclusive = between about 15% and that limit
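Agonist mode: compounds alone added to overnight-plated D2 PathHunter cells for 90 min at 37 C, with 57 uM final dopamine (EC100) defining full response. Beta-arrestin recruitment detected by chemiluminescent reagent, read after 1 h at ambient temperature.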
D3 arrestin ag: qHTS of D3 Dopamine Receptor Agonist: D3 Dopamine Receptor B-arrestin Agonist Confirmatory Assay; shares compounds with D2 ag-1; AID 720506, 2013; Potency, µM (top dose mostly 76.9 µM), most hits filed as activators; actives 4% (n = 2,300); DiscoveRx D3 beta-arrestin cells, luminescence, 90 min; note: nearly all actives have a fitted effect of over 70% in size
D2 ag-3: qHTS of D3 Dopamine Receptor Agonist: D2 Dopamine Receptor B-arrestin Agonist Counterscreen; DiscoveRx PathHunter D2 beta-arrestin, luminescence, 90 min; response scale: percent relative to full dopamine signal; Potency, µM (doses to about 76.9 µM), actives largely listed as activators; shares compounds with D2 ag-1; AID 720507, 2013; actives 5.9% (n = 2,300); note: nearly all actives have a fitted effect of over 70% in size
Large screens that a line does not name were inactive (follow-up assays come after a bar, where shown); ! = a repeat was not active. Compounds with a hit are over-represented: about 2.4% of the library has one in this group of screens. Unless noted, calls come from the whole dose curve; as a rule, active = well fitted activation curve with a large enough effect; inconclusive = small, poorly fitted or top-dose-only effect; inactive = flat fitted curve, though single readings scatter.

OC(CNCCc1ccccc1)COc1ccc(OCC(O)CNCCc2ccccc2)cc1 (stereo unspecified)	none (no result: D2 PAM-1, D2 ag-1, D2 antagonist) | D3 arrestin ag inactive | D2 ag-3 inactive
Cc1ccc(NC(=O)CNC(=O)c2ccc3c(c2)OCO3)nc1	none | D3 arrestin ag inactive | D2 ag-3 inactive
COCCNC(=O)CCN1C(=O)c2cccnc2Oc2ccc(C)cc21	none (no result: D2 antagonist, D2 PAM-2, D2 ag-2)
CN(CCNC(=O)C1CCC(=O)N(Cc2ccc(Cl)cc2)C1)CCc1ccccc1 (stereo unspecified)	D2 ag-1 44.5 | D3 arrestin ag inactive | D2 ag-3 inactive
Cc1ccc(NC(=O)C[n+]2cc(-c3ccccc3)n3c2CCC3)cc1	D2 ag-1 71, D2 antagonist 56 | D3 arrestin ag inactive | D2 ag-3 inactive
COc1cccc(CN2CCN(C3CCN(c4ccccc4C)CC3)CC2CCO)c1 (stereo unspecified)	D2 ag-1 60 | D3 arrestin ag inactive | D2 ag-3 inactive
O=C(c1cccs1)N1CCN(Cc2ccccc2)CC1	D2 ag-1 75, D2 antagonist 64, D2 ag-2 41 | D3 arrestin ag inconclusive | D2 ag-3 inconclusive
Cc1nn2c(=O)cc(COC(=O)c3ccc(NC(=O)COc4ccc(Cl)cc4)cc3)nc2s1	none (no result: D2 PAM-1, D2 antagonist, D2 PAM-2, D2 ag-2)
Cc1ccc(N2C(=O)C(Cl)=C(N3CCOCC3)C2=O)c(C)c1	none (no result: D2 PAM-1, D2 ag-1, D2 antagonist)
O=C(c1cccs1)N1CCN(Cc2ccncc2)CC1	D2 ag-1 63 | D3 arrestin ag inactive | D2 ag-3 inconclusive
COC(=O)c1ccc(/C=C/C(=O)c2ccc(OC)c(OC)c2)cc1	none
CCOc1ccc(NC(=O)c2ccc3nc(C(C)C)oc3c2)cc1	none (no result: D2 ag-1, D2 antagonist, D2 PAM-2, D2 ag-2)
CN1CCc2c(sc(NC(=O)c3ccc(C(=O)c4ccccc4)cc3)c2C(N)=O)C1	D2 ag-1 69.1, D2 antagonist 37.1 | D3 arrestin ag inactive | D2 ag-3 inactive
CC(=NCCc1c(C)[nH]c2ccc(OC(F)(F)F)cc12)C1=C(O)CC(c2ccccc2)CC1=O (stereo unspecified)	none | D3 arrestin ag inactive | D2 ag-3 inactive
Cc1cc(NC(=O)CN2CCN(c3ccccn3)CC2)ccc1Br	D2 ag-1 37 | D3 arrestin ag 16µM | D2 ag-3 inactive
Oc1ccc(CCNc2c3ccccc3nc3ccccc23)cc1O	D2 ag-1 91, D2 antagonist 91, D2 ag-2 130 | D3 arrestin ag 11µM | D2 ag-3 5µM
Oc1c(Br)cc(Br)cc1-c1nc2ccccc2s1	none (no result: D2 antagonist, D2 PAM-2, D2 ag-2)
CCn1c(=O)c(CCC(=O)N2CCN(c3ccccn3)CC2)c(C)c2c(C)nn(-c3ccccc3)c21	none | D3 arrestin ag inactive | D2 ag-3 inactive
CCOc1ccccc1NC(=O)c1cnc(N2CCOCC2)c2ccccc12	none (no result: D2 antagonist, D2 PAM-2, D2 ag-2)
CCCCC(=NCCc1c(C)[nH]c2ccccc12)C1=C(O)CC(c2ccccc2)CC1=O (stereo unspecified)	none (no result: D2 PAM-1) | D3 arrestin ag inactive | D2 ag-3 inactive
CC(=O)NCCC(=O)Nc1cc(S(=O)(=O)N2CCCCC2)ccc1N1CCCCC1	none | D3 arrestin ag inactive | D2 ag-3 inactive
CC(OC(=O)C1CCCC1)C(=O)Nc1ncc(Cl)cc1Cl (stereo unspecified)	none | D3 arrestin ag inactive | D2 ag-3 inactive
CC1(C)CC2CC(C)(CN2C(=O)COC(=O)c2cccc([N+](=O)[O-])c2)C1 (stereo unspecified)	none (no result: D2 PAM-1, D2 ag-1, D2 antagonist)
Cc1cccc(NC(=O)N2CCc3ccccc3C2)c1C	none | D3 arrestin ag inactive | D2 ag-3 inactive
CCOC(=O)N1CCC(NC(=O)c2ccccc2C(=O)O)CC1	none
O=S(=O)(c1ccccc1)c1cc(O)ccc1O	D2 ag-2 inconclusive
COCCn1c(SCC(=O)NCc2ccc3c(c2)OCO3)nnc1-c1c[nH]c2ccccc12	D2 ag-1 64 | D3 arrestin ag inactive | D2 ag-3 inactive
O=C(CCN1C(=O)COc2ccccc21)NCCCN1CCN(c2ccccc2F)CC1	D2 ag-1 69, D2 antagonist 82 | D3 arrestin ag inactive | D2 ag-3 inactive
Cc1ccc(S(=O)(=O)NCCC(=O)NCCCSc2ccccc2)cc1	none | D3 arrestin ag inactive | D2 ag-3 inactive
COc1ccc(NC(=O)N2CCCC(CCC(=O)N(C)CCc3ccccn3)C2)cc1 (stereo unspecified)	none
COC(=O)[C@H]1[C@H](c2ccccc2)[C@H](C(=O)OC)O[C@H]1c1ccccc1	none (no result: D2 PAM-1, D2 ag-1, D2 antagonist)
O=C(c1oc(=O)c2ccccc2c1-c1ccccc1)N1CCC(O)CC1	none | D3 arrestin ag inactive | D2 ag-3 inactive
COc1ccccc1CN1CCN(C2CCN(C(=O)Nc3ccccc3)CC2)C(=O)C1=O	none (no result: D2 antagonist, D2 PAM-2, D2 ag-2)
O=[N+]([O-])c1ccccc1CN1CCN(c2ncccn2)CC1	D2 ag-1 47 | D3 arrestin ag inactive | D2 ag-3 inactive
O=C(N1CCN(Cc2ccc3c(c2)OCO3)CC1)C(Cl)(Cl)Cl	D2 ag-2 inconclusive
Nc1nc2c(ncn2[C@@H]2O[C@H](CNS(=O)(=O)c3cccnc3)[C@@H](O)[C@H]2O)c(=O)[nH]1	none (no result: D2 PAM-1, D2 ag-1, D2 antagonist)
C=CCn1c(SCCCC)nc(O)cc1=O	D2 antagonist 30.8! | D3 arrestin ag inactive | D2 ag-3 inactive
COC(=O)c1cc(S(=O)(=O)NCCN2CCN(c3ccccc3F)CC2)c[nH]1	D2 antagonist 73 | D3 arrestin ag inactive | D2 ag-3 inactive
Cc1ccc(N=Cc2c(O)c3ccccc3n(C)c2=O)cc1	none
COC(=O)C1=C(C)NC=C([N+](=O)[O-])C1c1ccc(OC)cc1 (stereo unspecified)	none
Cc1cc(C)c(NC(=O)c2sc3nc4c(cc3c2N)C(=O)CC(C)(C)C4)c(C)c1	D2 ag-1 44 | D3 arrestin ag inactive | D2 ag-3 inactive
COc1cc(C(=O)OCC(=O)c2c(N)n(C)c(=O)n(C)c2=O)ccc1OCCC(C)C	none
